Results from PubChem BioAssay (NCATS).
Inconclusive results are not listed. A call without a number means that no potency is given here. Calls of active or inactive are those of the source. Unless noted, calls follow the shape of the dose curve; as a rule, active = well fitted curve in the direction sought with a large enough effect; inconclusive = small, poorly fitted or top-dose-only effect, or another doubt; inactive = no such curve, though single readings can be large; an effect the other way counts as inactive or inconclusive.

What was measured:
[1] = Confirmatory screen GU Rhodamine qHTS for Zika virus inhibitors qHTS (AID 1347157); also: nearly all actives have a fitted effect of over 70% in size
Summary of the method: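 Unlinked NS2B/NS3, 25 nM; Rhod110 peptide, 1.5 microM; compounds, up to 114 microM. Reaction run 15 min at RT in 10 mM Tris-HCl pH 8.0, 0.01% Tween 20; kinetic fluorescence change fitted with a 4-parameter Hill model.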

[2] = Confirmatory screen NINDS Rhodamine qHTS for Zika virus inhibitors (AID 1347161); also: nearly all actives have a fitted effect of over 60% in size; also: potency is read from the fitted curve at half-maximal effect;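 as to activity change, negative = inhibition: purified Zika NS2B-NS3 protease with linked NS2B cofactor domain and Rhodamine110 peptide substrate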
Summary of the method: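 Kinetic fluorescence (Ex 480 nm, Em 540 nm) over 15 min with 1.5 microM Rhodamine110 peptide and 25 nM linked protease.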

[3] = Tertiary RLuc qRT-PCR qHTS assay for Zika virus inhibitors (AID 1347169); also: top concentration of the series differs between compounds; nearly all actives have a fitted effect of over 55% in size
Summary of the method: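 Orthogonal cell-based infection assay using recombinant ZIKV-RLuc (Cambodian) in Vero cells; compound added prior to virus at MOI 1-2. Incubation lasts 48-72 hrs at 37 degrees C before live-cell Renilla substrate is added and luminescence measured.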

[4] = ZIKV-mCherry secondary qHTS for Zika virus inhibitors (AID 1347158); also: top concentration of the series differs between compounds
Summary of the method: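 Compounds were tested in Vero monkey kidney cells infected with recombinant mCherry-expressing Zika virus at MOI 1 for 48-72 h at 37 °C. Fixed cells were nuclear-stained and imaged, and infection rate was taken as the fraction of mCherry-positive cells.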

[5] = tested on: Zika virus NS2B-NS3 protease (linked); assay: 384 well plate NINDS AMC confirmatory qHTS for Zika virus inhibitors (AID 1347163); also: nearly all actives have a fitted effect of over 50% in size; also: potency is read from the fitted curve at half-maximal effect;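 as to activity change, negative = inhibition: linked protease at 5 30 or 60 nM final depending on run; fluorescence of AMC released from Ac-VKTGKR-AMC peptide cleaved by the protease; top concentration of the series differs between compounds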
Summary of the method: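 Fluorescence at 355/460 nm was read after 25 minutes of cleavage of 30 microM Ac-VKTGKR-AMC at room temperature, in the dark. Before substrate addition, compounds (up to 1 mM final) sat ~15 minutes with 5, 30 or 60 nM linked protease. Signals were normalized to no-enzyme and no-inhibitor wells.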

[6] = tested on: Zika virus NS2B-NS3 protease (linked construct); assay: 384 well plate NINDS Rhodamine confirmatory qHTS for Zika virus inhibitors (AID 1347164); also: nearly all actives have a fitted effect of over 65% in size; also: potency is read from the fitted curve at half-maximal effect; as to activity change, negative = inhibition: top concentration of the series differs between compounds
Summary of the method: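 Compounds are incubated about 15 minutes with linked protease (5, 30 or 60 nM final). Rhodamine 110-tagged Ac-LKRR substrate (10 microM final) is added and fluorescence measured after 25 minutes.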

[7] = molecular target: Cytochrome P450 3A4 (Homo sapiens) (UniProt P08684); assay: qHTS Assay for Inhibitors and Substrates of Cytochrome P450 3A4 (AID 884); also: nearly all actives have a fitted effect of over 50% in size
Summary of the method: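 Luminescent readout of luciferin produced by CYP3A4 (20 nM) dealkylation of Luciferin-PPXE, 25 uM (its KM). NADPH-driven reaction ran 60 min at RT after 10 min compound preincubation; data scaled to 57 uM ketoconazole as 100% inhibition.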

[8] = Confirmation and Secondary Assay for Modulators of Hemoglobin Beta Chain Splicing at IVS2 654 locus (AID 910);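 also: per-well total GFP intensity by laser scanning cytometry after 2-day treatment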
Summary of the method: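 HeLa cells stably carrying EGFP interrupted by mutant beta-globin IVS2-654 intron (CMV-driven) were treated with compound for 2 days at 37C; corrected splicing was scored as total peak GFP intensity per well (488 nm excitation, 500-520 nm emission).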

[9] = Confirmation and Secondary Assay for Modulators of Hemoglobin Beta Chain Splicing at IVS2 705 locus (AID 930);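 also: HeLa cells stably expressing the EGFP-705 splicing reporter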
Summary of the method: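 Restored EGFP fluorescence after 2-day compound exposure reports splicing correction in IVS2-705 EGFP reporter HeLa cells; positive control was 500 nM splice-blocking PNA oligo. Signal measured as well total peak GFP intensity (488 nm excitation).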

[10] = qHTS Assay for Lipid Storage Modulators (AID 1519; calls by dose curve); settings: Drosophila S3 cells, BODIPY lipid droplet/cell ratio, laser cytometry, cells loaded with oleic acid
Summary of the method: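 Cells seeded at 5,000 per well were treated with compounds over a concentration series and loaded with oleic acid (400 uM, as added). Lipid droplet fluorescence (488 nm excitation, 500-530 nm channel) was read by laser-scanning cytometry and normalized to 20 uM Triacsin C.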

[11] = molecular target: Ubiquitin carboxyl-terminal hydrolase 1 (Homo sapiens) (UniProt O94782); assay: Inhibitors of USP1/UAF1: Pilot qHTS (AID 504865); also: nearly all actives have a fitted effect of over 35% in size; also: potency is read from the fitted curve at half-maximal effect;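 as to activity change, negative = inhibition: rhodamine fluorescence freed from ubiquitin-rhodamine substrate followed over time; top concentration of the series differs between compounds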
Summary of the method: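 Kinetic fluorescence assay: 1nM USP1/UAF1, 15 min compound preincubation, then 150nM Ub-Rho; 480/540 nm.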

Ubiquitin carboxyl-terminal hydrolase 1 (Homo sapiens), sequence (O94782 whole entry, looked up): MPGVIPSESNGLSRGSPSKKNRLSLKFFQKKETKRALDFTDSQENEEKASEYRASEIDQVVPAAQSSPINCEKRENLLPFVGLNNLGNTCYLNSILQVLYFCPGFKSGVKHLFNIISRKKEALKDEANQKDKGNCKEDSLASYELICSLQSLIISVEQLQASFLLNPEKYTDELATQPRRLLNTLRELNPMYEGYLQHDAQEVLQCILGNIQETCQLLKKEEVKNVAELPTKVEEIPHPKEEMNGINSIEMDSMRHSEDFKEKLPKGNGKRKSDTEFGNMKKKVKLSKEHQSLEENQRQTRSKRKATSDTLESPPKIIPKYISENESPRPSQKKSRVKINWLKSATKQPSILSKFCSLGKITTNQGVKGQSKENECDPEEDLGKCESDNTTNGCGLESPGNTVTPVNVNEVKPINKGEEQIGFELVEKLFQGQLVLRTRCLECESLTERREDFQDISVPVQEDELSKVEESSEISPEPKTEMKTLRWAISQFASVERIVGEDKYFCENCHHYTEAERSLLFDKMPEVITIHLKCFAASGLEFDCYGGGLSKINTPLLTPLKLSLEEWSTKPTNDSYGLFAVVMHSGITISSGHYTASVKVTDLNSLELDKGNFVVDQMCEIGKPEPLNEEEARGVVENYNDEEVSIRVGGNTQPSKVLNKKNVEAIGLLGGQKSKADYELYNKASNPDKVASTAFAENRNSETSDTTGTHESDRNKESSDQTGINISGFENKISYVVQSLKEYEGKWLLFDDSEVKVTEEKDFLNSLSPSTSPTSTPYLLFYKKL
Cytochrome P450 3A4 (Homo sapiens), sequence (P08684 whole entry, looked up): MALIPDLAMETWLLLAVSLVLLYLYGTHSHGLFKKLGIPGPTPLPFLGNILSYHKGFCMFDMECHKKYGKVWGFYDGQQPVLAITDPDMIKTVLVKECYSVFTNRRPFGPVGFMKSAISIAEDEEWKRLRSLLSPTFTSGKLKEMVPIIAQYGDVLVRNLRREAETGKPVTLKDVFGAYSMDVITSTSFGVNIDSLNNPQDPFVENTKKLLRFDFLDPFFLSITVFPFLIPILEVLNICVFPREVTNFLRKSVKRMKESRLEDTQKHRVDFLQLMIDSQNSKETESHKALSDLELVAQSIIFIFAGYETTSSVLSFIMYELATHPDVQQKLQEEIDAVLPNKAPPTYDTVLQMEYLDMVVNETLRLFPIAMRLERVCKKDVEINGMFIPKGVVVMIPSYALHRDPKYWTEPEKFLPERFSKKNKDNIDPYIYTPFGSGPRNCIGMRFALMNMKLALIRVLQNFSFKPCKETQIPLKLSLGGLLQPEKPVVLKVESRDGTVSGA

Structure (SMILES): O=C(Nc1ccccc1C(F)(F)F)c1ccc2oc(=O)c(S(=O)(=O)c3ccc(F)cc3)cc2c1
- Potency [1]: inactive
- Potency [2]: inactive
- Potency [3]: inactive

Structure (SMILES): O=C(Nc1ccccc1C(=O)OCc1cc(=O)n2c3c(sc2n1)CCCC3)c1cccc(Cl)c1
- Potency [1]: inactive
- Potency [3]: inactive

Structure (SMILES): O=C(CSc1nnc(-c2cccc([S+](=O)([O-])NC3CCCC3)c2)n1-c1ccc(F)cc1)Nc1ccc(C(=O)O)cc1
- Potency [1]: inactive
- Potency [2]: inactive
- Potency [3]: inactive

Structure (SMILES): CC(C)c1ccc(Nc2sc(C(=O)c3ccccc3)c(N)c2S(=O)(=O)c2ccccc2)cc1
- Potency [1]: inactive
- Potency [2]: inactive
- Potency [3]: inactive

Structure (SMILES): COC(=O)c1c(NC(=O)c2cc3nc(-c4ccc(Br)cc4)cc(C(F)(F)F)n3n2)sc2c1CCCC2
- Potency [1]: inactive
- Potency [2]: inactive
- Potency [3]: inactive

Structure (SMILES): CC(C)c1nn2c(=O)cc(COC(=O)c3ccccc3NC(=O)c3cccc(Cl)c3)nc2s1
- Potency [1]: inactive
- Potency [2]: inactive
- Potency [3]: inactive

Structure (SMILES): O=C(Nc1ccc(C(=O)OCc2cc(=O)n3nc(C4CC4)sc3n2)cc1)c1cccc(Cl)c1
- Potency [4]: inactive
- Potency [5]: inactive
- Potency [6]: inactive

Structure (SMILES): CCOC(=O)c1c(-c2ccccc2)csc1NC(=O)c1cc(-c2ccc(Cl)cc2)on1
- Potency [1]: inactive
- Potency [2]: inactive
- Potency [3]: inactive

Structure (SMILES): O=C(Nc1ccccc1C(=O)OCc1cc(=O)n2nc(C3CC3)sc2n1)c1cccc(Cl)c1
- Potency [1]: inactive
- Potency [2]: inactive
- Potency [3]: inactive

Structure (SMILES): COc1ccc(OC)c(Nc2sc(C(=O)c3ccccc3)c(N)c2S(=O)(=O)c2ccccc2)c1
- Potency [1]: inactive
- Potency [2]: inactive
- Potency [3]: inactive

Structure (SMILES): O=C(Nc1ccccc1C(=O)OCc1cc(=O)n2c3c(sc2n1)CCCC3)c1ccc(Cl)cc1
- Potency [1]: inactive
- Potency [3]: inactive

Structure (SMILES): O=C(COc1ccccc1F)Nc1ccc(C(=O)OCc2cc(=O)n3nc(C4CC4)sc3n2)cc1
- Potency [1]: inactive
- Potency [3]: inactive

Structure (SMILES): O=C(OC1Cc2c(O)cc(O)cc2OC1c1cc(O)c(O)c(O)c1-c1c(C2Oc3cc(O)cc(O)c3CC2OC(=O)c2cc(O)c(O)c(O)c2)cc(O)c(O)c1O)c1cc(O)c(O)c(O)c1 (configuration not stated)
- Potency [7]: inactive
- outcome [8]: inactive
- outcome [9]: inactive
- activity change, negative = inhibition ([10]; at 57.5 µM (top of the series)): 6.84% (inactive)
- max response ([10]; measured here: cell count channel max response): 16.9%
- max response ([10]; measured here: lipid channel max response): 25.4%
- Potency [11]: 50.1 µM (active)
- Potency [4]: inactive
- Potency [2]: 20 µM (active)
- Potency [5]: 20 µM (active)
- Potency [6]: inactive

Structure (SMILES): O=C(CNC(=O)c1ccccc1)OC(C(=O)Nc1cc(C(F)(F)F)ccc1Cl)c1ccccc1 (configuration not stated)
- Potency [1]: inactive
- Potency [2]: inactive
- Potency [3]: inactive

Structure (SMILES): CN(C)c1cc(CNCC(C)(C)C)c(O)c2c1C[C@H]1C[C@H]3[C@H](N(C)C)C(=O)C(C(N)=O)=C(O)[C@@]3(O)C(=O)C1=C2O
- Potency [4]: inactive
- Potency [2]: inactive
- Potency [5]: 178 µM (active)
- Potency [6]: 158 µM (active)

Structure (SMILES): O=C(O)Cc1cc(I)c(Oc2cc(I)c(O)c(I)c2)c(I)c1
- Potency [7]: inactive
- outcome [8]: inactive
- outcome [9]: inactive
- Potency [11]: inactive
- Potency [1]: inactive
- Potency [3]: inactive
